Data from PubChem BioAssay (Tox21).
Results filed as inconclusive are left out. Active and inactive are the calls of the source. Unless noted, calls follow the shape of the dose curve; as a rule, active = well fitted curve in the direction sought with a large enough effect in the repeat runs; inconclusive = weak or mixed curves; inactive = no such curve, though single readings can be large; an effect the other way counts as inactive or inconclusive.

Legend:
[1] = qHTS assay to identify small molecule antagonists of the glucocorticoid receptor (GR) signaling pathway - cell viability counter screen (AID 720693); also: nearly all actives have a fitted effect of over 55% in size
[2] = qHTS assay to identify small molecule antagonists of the androgen receptor (AR) signaling pathway - cell viability counter screen (AID 743033; also: nearly all actives have a fitted effect of over 45% in size)
[3] = target: Androgen receptor (Homo sapiens) (UniProt P10275); test: qHTS assay to identify small molecule antagonists of the androgen receptor (AR) signaling pathway (AID 743035; active = well fitted inhibition curve with a large enough effect in the signal ratio in the repeat runs, not every such curve was filed as active; the % refers to the signal ratio)
In short: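 Quantitative HTS of the Tox21 10K library used HEK293 AR-UAS-bla cells stimulated with R1881 alongside compound for 16 h at 37C, followed by beta-lactamase FRET detection (LiveBLAzer B/G, 2 h, RT).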

[4] = target: Androgen receptor (Homo sapiens) (UniProt P10275); test: qHTS assay to identify small molecule agonists of the androgen receptor (AR) signaling pathway (AID 743036; active = well fitted activation curve with a large enough effect in the signal ratio in the repeat runs, with a control signal flat, not every such curve was filed as active; the % refers to the signal ratio)
In short: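 AR-UAS-bla HEK293 cells, plated 4 h before dosing, were treated with compound for 16 h at 37C. beta-Lactamase reporter read after 2 h with LiveBLAzer B/G FRET substrate at room temperature.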

[5] = target: Androgen receptor (Homo sapiens) (UniProt P10275); test: qHTS assay to identify small molecule agonists of the androgen receptor (AR) signaling pathway using the MDA cell line (AID 743040; also: nearly all actives have a fitted effect of over 20% in size)
In short: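 Stable MMTV-luciferase reporter in MDA-kb2 cells; note the promoter carries GR as well as AR response elements. 16 h compound treatment, 37C, 0% CO2; ONE-Glo luminescence endpoint.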

[6] = target: Androgen receptor (Homo sapiens) (UniProt P10275); test: qHTS assay to identify small molecule antagonists of the androgen receptor (AR) signaling pathway using the MDA cell line (AID 743042; also: nearly all actives have a fitted effect of over 55% in size)
In short: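 Antagonist mode: compounds plus R1881 agonist added to MDA-kb2 AR-luc cells, incubated 16 h at 37C. Luciferase reporter luminescence quantified, with multiplexed CellTiter-Fluor readout for cell viability.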

[7] = qHTS assay to identify small molecule antagonists of the thyroid receptor (TR) signaling pathway - cell viability counter screen (AID 743064); also: nearly all actives have a fitted effect of over 50% in size
In short: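 GH3.TRE-Luc rat pituitary cells dosed after 4 hr plating, co-stimulated with T3 at 1 nM final, incubated 23.5 h at 37 C. Viability measured in the same wells by CellTiter-Fluor fluorescence after 30 min further at 37 C.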

[8] = qHTS assay to identify small molecule antagonists of the thyroid receptor (TR) signaling pathway (AID 743065); also: series mostly up to about 70 µM; nearly all actives have a fitted effect of over 55% in size
In short: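 Antagonism measured as loss of luciferase signal in GH3 cells stably carrying a TRE-luciferase reporter, co-treated with compound and T3 (1 nM final) for 23.5 h at 37 C. Viability was read in the same well by CellTiter-Fluor.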

[9] = system: thyroid hormone receptor (rat, GH3 cells); test: qHTS assay to identify small molecule agonists of the thyroid receptor (TR) signaling pathway (AID 743066; calls by dose curve)
[10] = qHTS assay to identify small molecule antagonists of the estrogen receptor alpha (ER-alpha) signaling pathway - cell viability counter screen (AID 743074; calls by dose curve; also: nearly all actives have a fitted effect of over 45% in size)
[11] = qHTS assay to identify small molecule antagonists of the estrogen receptor alpha (ER-alpha) signaling pathway using the BG1 cell line - cell viability counter screen (AID 743081);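 also: compound given together with 17beta-estradiol as the ER stimulus; series mostly up to about 70 µM; nearly all actives have a fitted effect of over 45% in size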
Aromatase (Homo sapiens) = Aromatase (Homo sapiens) (UniProt P11511); test: qHTS assay to identify aromatase inhibitors (AID 743083); also: series mostly up to about 70 µM; nearly all actives have a fitted effect of over 55% in size
[12] = qHTS assay for identifying genotoxic compounds that show differential cytotoxicity against isogenic chicken DT40 cell lines with known DNA damage response pathways - wild type cell line (AID 743012); also: nearly all actives have a fitted effect of over 60% in size
In short: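 Luminescent ATP viability signal (CellTiter-Glo, 30 min RT) recorded after wild type DT40 cells were incubated with compounds for 40 h at 37 C/5% CO2.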

[13] = qHTS assay for identifying genotoxic compounds that show differential cytotoxicity against isogenic chicken DT40 cell lines with known DNA damage response pathways - Rev3 mutant cell line (AID 743014); also: nearly all actives have a fitted effect of over 55% in size
[14] = qHTS assay for identifying genotoxic compounds that show differential cytotoxicity against isogenic chicken DT40 cell lines with known DNA damage response pathways - Rad54/Ku70 mutant cell line (AID 743015); also: nearly all actives have a fitted effect of over 60% in size
[15] = qHTS assay to identify small molecule antagonists of the androgen receptor (AR) signaling pathway using the MDA cell line - cell viability counter screen (AID 743041; also: nearly all actives have a fitted effect of over 45% in size)
In short: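 Using the breast carcinoma line MDA-kb2 AR-luc, test chemicals were co-incubated with R1881 for 16 h; CellTiter-Fluor reagent, added at 15.5 h, provided a fluorescence measure of live cells.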

[16] = target: Estrogen receptor (Homo sapiens) (UniProt P03372); test: qHTS assay to identify small molecule antagonists of the estrogen receptor alpha (ER-alpha) signaling pathway (AID 743069; active = well fitted curve in the direction sought with a large enough effect in the signal ratio in the repeat runs, not every such curve was filed as active; the % refers to the signal ratio)
In short: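 Fluorescence intensity from a beta-lactamase FRET substrate served as the read-out. Cells: HEK293 with stably integrated ER-alpha-UAS-bla reporter. Agonist 17beta-estradiol was co-added with compounds; incubation 18 hr at 37C, substrate 2 hr at room temperature.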

[17] = target: Estrogen receptor (Homo sapiens) (UniProt P03372); test: qHTS assay to identify small molecule agonists of the estrogen receptor alpha (ER-alpha) signaling pathway (AID 743075; calls by dose curve)
[18] = target: Estrogen receptor (Homo sapiens) (UniProt P03372); test: qHTS assay to identify small molecule agonists of the estrogen receptor alpha (ER-alpha) signaling pathway using the BG1 cell line (AID 743079); also: nearly all actives have a fitted effect of over 20% in size
[19] = qHTS assay to identify small molecule antagonists of the estrogen receptor alpha (ER-alpha) signaling pathway using the BG1 cell line (AID 743080; calls by dose curve;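 also: BG1 cells stimulated with 17beta-estradiol alongside compound; series mostly up to about 70 µM; nearly all actives have a fitted effect of over 25% in size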)
In short: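 Seeding, 24 h rest, compound transfer from DMSO, 17beta-estradiol addition, 21.5 h incubation, CellTiter-Fluor (30 min, 37 C), then ONE-Glo (30 min, room temperature): this sequence was run on BG1-Luc-4E2 reporter cells.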

Measured: Potency

Sequence of Aromatase (Homo sapiens) (P11511 whole entry, looked up): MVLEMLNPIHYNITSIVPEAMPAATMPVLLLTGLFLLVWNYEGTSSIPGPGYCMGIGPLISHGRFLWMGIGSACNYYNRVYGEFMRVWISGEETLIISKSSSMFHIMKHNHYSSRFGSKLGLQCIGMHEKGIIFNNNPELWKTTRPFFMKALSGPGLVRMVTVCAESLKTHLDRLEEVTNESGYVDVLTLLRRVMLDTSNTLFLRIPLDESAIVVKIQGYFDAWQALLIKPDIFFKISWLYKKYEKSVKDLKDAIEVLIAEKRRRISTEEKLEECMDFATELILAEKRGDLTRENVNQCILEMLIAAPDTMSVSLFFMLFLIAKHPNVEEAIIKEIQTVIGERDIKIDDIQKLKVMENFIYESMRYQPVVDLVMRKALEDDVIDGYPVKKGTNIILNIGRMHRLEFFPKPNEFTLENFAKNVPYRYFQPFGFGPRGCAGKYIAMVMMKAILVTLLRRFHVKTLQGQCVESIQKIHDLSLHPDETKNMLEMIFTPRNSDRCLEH
Sequence of Androgen receptor (Homo sapiens) (P10275 whole entry, looked up): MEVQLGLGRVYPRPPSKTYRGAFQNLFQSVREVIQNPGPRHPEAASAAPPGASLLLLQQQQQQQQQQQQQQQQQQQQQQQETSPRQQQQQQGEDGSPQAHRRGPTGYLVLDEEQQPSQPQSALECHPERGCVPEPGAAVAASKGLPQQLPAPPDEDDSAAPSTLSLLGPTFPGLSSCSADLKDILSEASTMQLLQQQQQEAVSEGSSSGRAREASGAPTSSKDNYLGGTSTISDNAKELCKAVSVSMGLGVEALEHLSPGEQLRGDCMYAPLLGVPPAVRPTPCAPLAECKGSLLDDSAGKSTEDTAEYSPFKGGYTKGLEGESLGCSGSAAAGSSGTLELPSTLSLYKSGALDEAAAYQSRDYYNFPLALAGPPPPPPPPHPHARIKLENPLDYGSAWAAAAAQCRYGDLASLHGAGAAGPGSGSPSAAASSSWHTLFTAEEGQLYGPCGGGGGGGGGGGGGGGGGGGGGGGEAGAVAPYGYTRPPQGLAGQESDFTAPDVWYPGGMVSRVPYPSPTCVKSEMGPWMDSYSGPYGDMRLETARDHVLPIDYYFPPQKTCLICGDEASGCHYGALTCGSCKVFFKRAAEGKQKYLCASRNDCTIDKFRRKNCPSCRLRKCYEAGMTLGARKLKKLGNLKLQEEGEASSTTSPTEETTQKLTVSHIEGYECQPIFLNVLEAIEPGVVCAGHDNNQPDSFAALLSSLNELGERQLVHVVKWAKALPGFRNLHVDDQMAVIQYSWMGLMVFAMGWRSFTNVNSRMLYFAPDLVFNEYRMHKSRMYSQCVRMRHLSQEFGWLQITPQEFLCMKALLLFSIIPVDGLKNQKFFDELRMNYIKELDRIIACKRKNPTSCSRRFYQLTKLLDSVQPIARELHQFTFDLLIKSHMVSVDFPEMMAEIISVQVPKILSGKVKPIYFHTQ
Sequence of Estrogen receptor (Homo sapiens) (P03372 whole entry, looked up): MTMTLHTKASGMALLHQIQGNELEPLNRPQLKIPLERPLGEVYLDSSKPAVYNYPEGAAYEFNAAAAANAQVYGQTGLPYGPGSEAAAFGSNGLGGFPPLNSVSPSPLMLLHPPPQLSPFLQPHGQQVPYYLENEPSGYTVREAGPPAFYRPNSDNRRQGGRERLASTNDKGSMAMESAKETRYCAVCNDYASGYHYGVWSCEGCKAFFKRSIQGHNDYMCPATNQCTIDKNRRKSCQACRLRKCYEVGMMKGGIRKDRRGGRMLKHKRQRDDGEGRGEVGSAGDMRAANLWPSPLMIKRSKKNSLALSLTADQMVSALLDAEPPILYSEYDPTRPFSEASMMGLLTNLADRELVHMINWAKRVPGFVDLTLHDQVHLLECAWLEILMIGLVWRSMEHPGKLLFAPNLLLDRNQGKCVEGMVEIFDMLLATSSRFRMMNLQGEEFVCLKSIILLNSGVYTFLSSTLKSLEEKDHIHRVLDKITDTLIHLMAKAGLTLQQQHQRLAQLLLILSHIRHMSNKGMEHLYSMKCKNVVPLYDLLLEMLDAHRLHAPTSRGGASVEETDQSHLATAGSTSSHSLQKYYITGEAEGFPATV

Cc1c(C(=O)NCCO)[n+](=O)c2ccccc2n1[O-]
not listed: [12] | [13] | [14] | [15] | [16] | [17] | [18] | [19]
inactive: all other assays above

CC(=O)Oc1cc(C(C)C)c(OCCN(C)C)cc1C
inactive: [12] | [13] | [14] | [2] | [7] | [8] | [9] | [10] | Aromatase (Homo sapiens)

O=C(Cl)c1cccc([N+](=O)[O-])c1
not listed: [3] | [4] | [5] | [6] | [7] | [12] | [13] | [14]
inactive: all other assays above

CCCNC(C)(C)COC(=O)c1ccccc1
not listed: [3] | [4] | [5] | [6] | [7] | [12] | [13] | [14]
inactive: all other assays above

CCCCC(=O)O[C@]1(C(=O)CO)[C@H](C)C[C@H]2[C@@H]3CCC4=CC(=O)C=C[C@]4(C)[C@@]3(F)[C@@H](O)C[C@@]21C
inactive: [1] | [15] | [7] | [9] | [10] | [17] | [18] | [11] | Aromatase (Homo sapiens)

CO[C@@]1(NC(=O)CSCC#N)C(=O)N2C(C(=O)O)=C(CSc3nnnn3C)CS[C@@H]21
not listed: [3] | [4] | [5] | [6] | [7] | [12] | [13] | [14]
inactive: all other assays above

CC(=O)Nc1ccc(C)c(Cl)c1
inactive: [1] | [14] | [2] | [8] | [9] | [10] | [11] | Aromatase (Homo sapiens)

C[C@]12CCC(=O)C=C1CC[C@@H]1[C@@H]2CC[C@@]2(C)[C@H]1CC[C@]2(O)C(=O)CO
inactive: [1] | [2] | [15] | [7] | [9] | [10] | [17] | [19] | [11] | Aromatase (Homo sapiens)

CCCCN1C[C@H](O)[C@@H](O)[C@H](O)[C@H]1CO
not listed: [1] | [3] | [4] | [5] | [6] | [7] | [11]
inactive: all other assays above

C=CCc1cc(OC)c(O)c(C(=O)NCCO)c1
not listed: [3] | [4] | [5] | [6] | [7] | [12] | [13] | [15]
inactive: all other assays above

CCCCNc1cc(C(=O)O)cc(S(N)(=O)=O)c1Oc1ccccc1
inactive: [1] | [14] | [2] | [7] | [8] | [9] | [10] | [11] | Aromatase (Homo sapiens)
